High-throughput results: PubChem BioAssay, National Center for Advancing Translational Sciences (NCATS)
HT1080NT lethal: qHTS for induction of synthetic lethality in tumor cells producing 2HG: qHTS for the HT-1080-NT fibrosarcoma cell line; Potency, µM (titrated, usually from 46.1 µM), for inactives: at the highest dose activity, negative = less viability, actives largely listed as cytotoxic; AID 686970, 2013; HT-1080-NT fibrosarcoma viability, CellTiter-Glo ATP luminescence, 48 h; 1.6% of 360,000 active;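 also: NT is the 2HG producing partner of a matched IDH1 knockdown line; potency is read from the fitted curve at half-maximal effect; 0% = DMSO-treated cells and -100% = media-only wells without cells; nearly all actives have a fitted effect of over 55% in size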
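A 48-hour cytotoxicity screen used HT-1080-NT cells plated 2 hours before compound delivery. ATP-based CellTiter-Glo luminescence measured viability, normalized to DMSO and no-cell controls.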
HT1080 IDH1KD tx: qHTS for induction of synthetic lethality in tumor cells producing 2HG: qHTS for the HT-1080-IDH1KD cell line. HT-1080 IDH1 knockdown viability, ATP luminescence, 48 h. Potency, µM (series often up to 46.1 µM), for the others: at the highest dose activity, negative = toxicity, actives largely listed as cytotoxic. 2% of 360,000 active. AID 686971, 2013;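 also: potency is read from the fitted curve at half-maximal effect; 0% = DMSO wells and -100% = cell-free medium wells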
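% activity derives from luminescence (CellTiter-Glo), normalised to DMSO and no-cell wells. HT-1080-IDH1KD cells, 750/well, had 48 h compound exposure at 37 °C.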
DT40 TDP1 no CPT: qHTS for Inhibitors of human tyrosyl-DNA phosphodiesterase 1 (TDP1): qHTS in cells in absence of CPT; DT40 Tdp1-/- hTDP1 cells, no CPT, ATP luminescence, 48 h; Potency, µM (titrated, usually from 46.2 µM), for the others: at the top dose activity change, negative = growth inhibition, hits mostly inhibitors; 15% of 420,000 active; AID 686978, 2013; also: potency is read from the fitted curve at half-maximal effect; nearly all actives have a fitted effect of over 55% in size
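DT40 Tdp1-/-;hTDP1 cells, no CPT (DMSO vehicle only), 400 cells/well; compounds pin-transferred; ≥48 hr, 37 °C; CellTiter-Glo 30 min RT dark, luminescence read.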
ALOX12 inh: Primary qHTS assay for inhibitors of human arachidonate 12S-lipoxygenase (ALOX12): Round 2; AID 1671190, 2021; 1.1% of 580,000 active; purified 12hLO, xylenol orange hydroperoxide absorbance; Polyunsaturated fatty acid lipoxygenase ALOX12 (Homo sapiens), P18054; Potency, µM (series often up to 108 µM), inactives show at the top dose activity change, negative = inhibition, most hits filed as inhibitors; also: potency is read from the fitted curve at half-maximal effect
Target sequence (P18054 whole entry, looked up): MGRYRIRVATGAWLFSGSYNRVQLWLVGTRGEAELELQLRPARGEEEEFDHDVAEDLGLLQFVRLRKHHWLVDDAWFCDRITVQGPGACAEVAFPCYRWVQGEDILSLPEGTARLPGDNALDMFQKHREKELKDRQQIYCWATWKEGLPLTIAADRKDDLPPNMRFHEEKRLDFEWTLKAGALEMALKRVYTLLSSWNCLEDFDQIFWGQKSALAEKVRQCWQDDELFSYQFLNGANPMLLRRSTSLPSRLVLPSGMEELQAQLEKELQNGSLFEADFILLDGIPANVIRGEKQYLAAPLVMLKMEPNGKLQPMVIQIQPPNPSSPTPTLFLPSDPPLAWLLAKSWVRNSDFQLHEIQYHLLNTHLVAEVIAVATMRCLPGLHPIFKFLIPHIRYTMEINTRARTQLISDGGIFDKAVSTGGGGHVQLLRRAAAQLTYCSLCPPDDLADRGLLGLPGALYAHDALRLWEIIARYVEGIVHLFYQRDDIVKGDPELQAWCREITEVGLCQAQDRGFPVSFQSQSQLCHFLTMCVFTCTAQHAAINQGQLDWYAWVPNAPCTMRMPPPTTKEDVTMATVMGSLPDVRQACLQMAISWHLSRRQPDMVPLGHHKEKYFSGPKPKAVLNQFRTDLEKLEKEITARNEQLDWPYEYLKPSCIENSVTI
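Purified human 12hLO at 150 nM in 25 mM Hepes, 0.01% Triton X-100, pH 7.0, preincubated 15 min at room temperature with compound. Reaction started with 40 uM arachidonic acid, 30 min at room temperature. Hydroperoxide measured by Fe-xylenol orange, 573/405 nm absorbance ratio.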
DT40 TDP1 CPT: qHTS for Inhibitors of human tyrosyl-DNA phosphodiesterase 1 (TDP1): qHTS in cells in presence of CPT; chicken DT40 Tdp1-/-;hTDP1 cells + 20 nM CPT, ATP luminescence, 48 h; Potency, µM (series often up to 46.2 µM), without a hit: at the highest dose activity change, negative = growth inhibition, most hits filed as inhibitors; 12% of 420,000 active; AID 686979, 2013; also: potency is read from the fitted curve at half-maximal effect; nearly all actives have a fitted effect of over 55% in size
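Cell growth measured by CellTiter-Glo luminescence after a minimum 48 h, 37 C compound exposure with 20 nM CPT in Tdp1-knockout DT40 cells stably expressing hTDP1, seeded 400/well; qHTS titration format.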
IL1B secr inh: qHTS for Inhibitors of Inflammasome Signaling: IL-1-beta AlphaLISA Primary Screen; activity change, % at 57.5 µM; THP-1 LPS/ATP IL-1B secretion, AlphaLISA, 16 h; stronger effect = lower value; 4.7% of 360,000 active; AID 743279, 2014; in the data active = activity change below about -50%; inconclusive = mostly about -30% to -49%
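THP-1 cells pretreated 1 hr with compounds (up to 57.5 uM final), then stimulated with LPS (250 ng/mL final) plus ATP (1.25 mM final); secreted IL-1B measured by AlphaLISA after 16 hr, decreased signal indicating inhibition.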
The depositor's hits bear a star; ? = inconclusive; · = no result given; [ ] = dose if it differs, or a comment. The full list was thinned out, with hits kept by preference. Unless noted, calls follow the shape of the dose curve; as a rule, active = well fitted curve in the direction sought with a large enough effect; inconclusive = small, poorly fitted or top-dose-only effect, or another doubt; inactive = no such curve, though single readings can be large; an effect the other way counts as inactive or inconclusive. Unless noted, % is scaled to controls: 0 for no effect and ±100 for the full control effect.

SMILES | HT1080NT lethal | HT1080 IDH1KD tx | DT40 TDP1 no CPT | ALOX12 inh | DT40 TDP1 CPT | IL1B secr inh
Cc1ccoc1C(=O)N1CCC(Oc2ccccc2F)(C(=O)O)CC1 | · | · | · | 11% | · | ·
COc1ccc(-c2cnc3n2CC(C(=O)N(C)C)CC3)cc1 (stereo unspecified) | · | · | · | 43% | · | ·
COc1cc(-c2noc(C)c2C(=O)N[C@@H](CO)Cc2ccccc2)cc(OC)c1OC | 5% | 7% | ? | 8% | ? | 17
Cc1ccc(-c2nc(CS(=O)CC(=O)N3CCN(c4cccc(Cl)c4)CC3)c(C)o2)cc1 (stereo unspecified) | · | · | ? | -2% | 16µM* | ·
O=C1OCC2=C1C(c1ccc3c(c1)OCO3)c1cc3c(cc1O2)OCO3 (stereo unspecified) | 3.3µM* | 6.5µM* | 2.3µM* | 0% | 2.1µM* | 6
O=C(Cn1cnc2ccccc2c1=O)N1CCN(c2ccc(Cl)cc2)CC1 | · | · | · | -14% | · | ·
CCN(CC)C(=O)[C@@H]1CCC[C@@H](N(C)C)CN(C)C(=O)C1 | · | · | · | -19%[176 µM] | · | ·
Cn1c(=O)c2c(nc(CN(Cc3ccccc3)Cc3ccccc3)n2Cc2ccccc2)n(C)c1=O | · | · | · | 23% | · | ·
Cc1ccc(NC(=O)CN(C)C(=O)c2ccccc2OCc2c(C)noc2C)cc1 | 16% | 15% | -14% | 15% | -23% | -7
CCOc1ccccc1NC(=O)c1oc2ccccc2c1NC(=O)C1CCCO1 (stereo unspecified) | 16% | 9% | 9.2µM* | -11% | 16µM* | -1
COc1ccc(-c2nc3c([nH]2)CN(S(=O)(=O)N2CCCC2)CC3)cn1 | · | · | · | 23% | · | ·
O=C(CCNC(=O)c1ccccc1Cl)Nc1nc(-c2ccccc2Cl)cs1 | -25% | -30% | 18µM* | ? | ? | -24
CCOC(=O)c1[nH]c2ccc(OCC)cc2c1NC(=O)CN1CCN(c2ccccc2)CC1 | 6% | -2% | ? | -21% | 21µM* | -19
Cn1cnc([N+](=O)[O-])c1Sc1nc(N)nc2c1ncn2Cc1ccccc1 | 0% | -27% | ? | -23% | ? | -101*
CCOc1ccc2nc(N3CCCC(C(=O)NCCCOC)C3)sc2c1 (stereo unspecified) | · | · | 18µM* | 11% | 16µM* | ·
Cc1ccc2[nH]cc(CCNC3CC(=O)N(c4ccc(F)cc4)C3=O)c2c1 (stereo unspecified) | · | · | · | -31% | · | ·
Cc1nnc(Cc2ccccc2)c2n[nH]c(C)c12 | -4% | -13% | 0.73µM* | 14% | 0.73µM* | -19
Clc1ccc(Sc2cc(N3CCOCC3)nc(-c3ccccc3)n2)cc1 | 2% | 13% | 29µM* | 6% | ? | 0
COc1ccccc1N1CCN(C(=S)Nc2ccc(S(=O)(=O)N3CCOCC3)cc2)CC1 | -19% | ? | 15µM* | -3% | 18µM* | ?
COc1ccc(-c2nc(CSC(C)C(=O)Nc3cc(C)ccc3C)co2)cc1 (stereo unspecified) | · | · | · | 7% | · | ·
COc1cc2c(cc1OC)C1C/C(=N\O)C(CC(C)C)CN1CC2 (stereo unspecified) | 0% | -2% | 21µM* | 3% | ? | 30
CC(C)CC(N)c1csc(Nc2ncccn2)n1 (stereo unspecified) | ? | ? | 6.5µM* | 25% | 9.2µM* | -15
CC1CN(S(=O)(=O)c2cc(C(=O)NCCC3=CCCCC3)ccc2Cl)CC(C)O1 (stereo unspecified) | ? | -17% | 15µM* | 2% | 18µM* | 31
